The results in this text go back to PubChem BioAssay AID1875 (Broad Institute, 2009).

About 65 (0.02%) of roughly 300,000 compounds were called active. For the sample, actives were picked, then their nearest neighbours and some compounds at random. A number with no mark means an inactive call.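 Rule for the calls: active = lowest replicate activity score at least 50, where 100 means six control SD above control mean; inconclusive = lowest score under 50 but half or more replicates reach 50; inactive = the rest.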

This assay is described as follows: polyadenylation inhibitors in yeast reporter cells, primary screen, luminescence, S. cerevisiae (AID 1875).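 Note: yeast exposed to compound for 9 h at 30 °C; higher score means more reporter readthrough which indicates perturbed polyadenylation.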 The note with it: S. cerevisiae SKY197-pL101 polyadenylation reporter, beta-gal luminescence; at 12 µM; stronger effect = higher value; efflux-impaired pdr1/pdr3 knockout yeast; score 100 = 6 SD above DMSO.
For the compound `CCCC[C@@H]1CN=C(N)N1CCCC`, the activity score was 6.9%. Consider `CCCCn1c(N)c(N(CCOC)C(=O)c2oc3ccc(OC)cc3c2C)c(=O)[nH]c1=O`, for which the activity score was -1.46%.

With `O=[N+]([O-])c1cc(C(F)(F)F)ccc1NCCc1ccncc1`, the activity score was -17.4%. As to `CN(Cc1nc(-c2cnccn2)no1)Cc1n[nH]c2c1CCCCC2`, the activity score is -15.8%.

For the compound `COc1ccc(NC(=O)c2cccc(Cl)c2)c[n+]1[O-]`, the activity score is 10.9%. The result for `COc1ccc2oc(=N)c(C(=O)Nc3ccc(Br)cc3)cc2c1` reads 0.299%. As for `CC1CC(NC(=O)/C(C#N)=C/c2ccc[nH]2)CC(C)(C)C1` (centres undefined), the activity score was -5.8%. The result for `C/C(CC(=O)Nc1ccc(N(C)C)cc1)=N\NC(=O)c1ccccc1F` reads -2.05%; that for `COc1ccccc1OCC(=O)Nc1ccccc1C(=O)NC1CC1`, -4.06%; that for `O=C(NC(Cc1ccccc1)C(=O)N1CCCC(C(F)(F)F)C1)c1ccccc1` (centres undefined), 5.98%. In the case of `CCN(CC)Cc1c(C(=O)N/N=C/c2cccc(OCc3ccc(F)cc3)c2)nnn1-c1nonc1N` it was -15.4%. As to `O=c1[nH]cnc(O)c1C(c1ccc(F)cc1)c1c(O)nc[nH]c1=O`, the activity score was -1.62%. In the case of `O=C(c1snnc1-c1ccccc1)N1CCOCC1`, the activity score was 18.7%. The result for `O=C(Cc1ccccc1)Nc1c(Cl)ccc2nsnc12` reads 16.1%; that for `Cc1c(Nc2nc3ccccc3nc2NS(=O)(=O)c2cccs2)c(=O)n(-c2ccccc2)n1C`, -9.51%.

On to `Cc1ccc(N(Cc2cc(=O)[nH]c3ccccc23)C(=O)CCl)cc1`, for which the activity score is 29.9%. In the case of `Cc1ccn2c(=O)nc(SCC(=O)NCc3ccc4c(c3)OCO4)nc2c1` it was 17.3%; in that of `Clc1ccc(-c2nnc(-c3ccccc3)nc2N2CCSCC2)cc1`, -11%.

As for `COc1cc(/C=C2/SC(=S)N(Cc3ccccc3)C2=O)cc(OC)c1O`, the activity score is 425% (active).

`CC(=O)N1CCN(c2ccc(NCc3ccc(C(C)C)cc3)cc2)CC1`: the activity score was 11.3%. The result for `COc1cccc(C(=O)Nc2nnc(S(=O)(=O)N3CCOCC3)s2)c1` reads 16.5%; that for `O=C(O)Cn1c(Cc2ccccc2)nc2ccccc21`, -5.1%.

`Cn1cc(S(=O)(=O)NC(c2ccccc2)c2ccccc2)c(=O)n(C)c1=O`: the activity score is -1.67%. In the case of `N/C(=N\S(=O)(=O)c1cc(C(F)(F)F)cc(C(F)(F)F)c1)c1cccs1` it was 23.1%; in that of `O=C(CCCCCn1c(=S)[nH]c2ccsc2c1=O)NC1CCCCC1`, -14.5%; in that of `COc1ccc(/C=C2\SC(=S)N(CCC(=O)Nc3ccccn3)C2=O)cc1OC`, 14.3%. The result for `COC(=O)c1c(C)[nH]c(C(=O)/C=C/c2ccc(Cl)cc2)c1C` reads -2.04%; that for `C=CCN1C(=O)C2(OCCCO2)c2cccc(Cl)c21`, -10.9%.

On to `Cc1cc(C)nc(NS(=O)(=O)c2ccc(N/C=C\C(=O)c3cccs3)cc2)n1`, for which the activity score is -11%. In the case of `COc1ccc(C(=O)C2CCCN(C(=O)c3cc4nc(C)cc(C)n4n3)C2)cc1F` (centres undefined) it was 4.72%. In the case of `Cc1cc(C)c(OCC(=O)N(Cc2cccs2)C2CCS(=O)(=O)C2)c(C)c1` (centres undefined) it was 21.1%; in that of `COC(=O)C(=Nc1ccccc1)/C(C(=O)C(=O)N(C)c1ccccc1)=C(\O)c1ccc(Cl)cc1`, 3.12%; in that of `COc1ccccc1N1CCN(S(=O)(=O)c2ccc3c(c2)NC(=O)CS3)CC1`, 9.75%. In the case of `O=C(NC1CC1)C(Cc1ccccc1)NS(=O)(=O)c1ccccc1F` (centres undefined) it was 2.29%; in that of `O=C(NCc1ccccc1)C(c1cccnc1)N(C(=O)c1csnn1)c1ccc(F)cc1` (centres undefined), 5.05%; in that of `S=c1[nH]cc(-c2ccc(Cl)cc2)n1-c1ccccc1`, -13.1%. As for `S=C(c1ccc(-c2ccccc2)o1)N1CCCCC1`, the activity score is -23.1%. The result for `Cc1ccccc1CN1C[C@@H]2C[C@@H](c3cn(C)nc3-c3ccccc3)N3CCC[C@@]23C1=O` reads -0.645%; that for `Cc1ccc(CNC(=O)CCCNC(=O)c2ccc(Cl)cc2)n1C`, -18.6%; that for `CC1(C)CCSC(/C=C/c2ccccc2)=N1`, 6.99%. The result for `O=C(NCCS(=O)(=O)N1CCN(c2ccccc2F)CC1)c1ccc(Br)o1` reads 1.43%.

For `COc1ccc(Cl)cc1NC(=O)Cn1nc(-c2ccc(C)cc2)n(C)c1=S`, the activity score was -3.37%. In the case of `CN(CCOc1ccccc1)Cc1nc2cc(Cl)ccc2c(=O)[nH]1` it was 6.63%. In the case of `CCc1noc(C)c1C(=O)Oc1ccc(N(C)S(=O)(=O)c2ccc(C)c(C)c2)cc1`, the activity score was 0.103%. In the case of `COCCCNC(NC(=O)c1ccc(C)cc1)C(Cl)(Cl)Cl` (centres undefined) it was 8.69%; in that of `CCOc1ccc(S(=O)(=O)NCc2ccc3c(c2)OCO3)cc1C`, 12.5%. The result for `CC(=O)NC(Cc1ccc(F)c(F)c1)C(=O)NC1CCN(c2nnnn2-c2ccccc2)CC1` (centres undefined) reads -5.96%; that for `O=C(NN1C(=O)C2C3C=CC(O3)C2C1=O)c1ccncc1` (centres undefined), 2.42%; that for `Cc1ccc(NC(=O)CSCC(=O)Nc2sccc2C#N)cc1`, 11.2%. In the case of `O=C(COC(=O)Cc1ccccc1F)NNC(=O)c1ccc(Cl)cc1` it was 0.16%.

As for `Cc1ccc(CS(=O)(=O)CCC(=O)NCc2ccc(F)cc2)cc1`, the activity score is -0.106%.

Turning to `Cc1ccc(-c2cc(C(=O)NCc3cn(C)nc3C)c3cc(Br)ccc3n2)cc1`, the activity score was 2.61%. Turning to `Cc1cccn2c(CN(C)C3CCCc4ccccc43)c(C(=O)N3CCOCC3)nc12` (centres undefined), the activity score is 10.7%. In the case of `COc1cccc(-n2c(=S)sc3c(=O)n(-c4ccccc4C)c(SCC(=O)O)nc32)c1` it was 27.3%; in that of `CCOC(=O)N1CCN(CC(=O)n2c(C)c(C)c3ccccc32)CC1`, -9.64%; in that of `COCc1[nH][nH]c(=O)c1C=Nc1ccc(F)cc1F`, -2.51%. In the case of `CCn1c(Cc2ccc(OC)cc2)nnc1SCC(=O)Nc1ccc(N2CCOCC2)cc1` it was -14.5%; in that of `COc1ccc(C2Nc3ccccc3C(=O)N2c2ccc(Cl)cc2)cc1Cn1cc([N+](=O)[O-])cn1` (centres undefined), -9.63%; in that of `COc1ccc(/C=N/Nc2nc(-c3ccc(C)cc3)c(C#N)c(=O)[nH]2)cc1`, -16.1%.

Regarding `C#CCOCCOCCOCCNc1nc(N2CCN(C(=O)C([C@@H](C)CC)n3cc(C(N)COC(=O)C(F)(F)F)nn3)CC2)nc(N2CCN(C(=O)[C@H](CCCCN)n3cc(C(N)CC(C)C)nn3)CC2)n1` (some centres undefined), the activity score is -6.03%.

Take `Cc1ccc2nc(SCC(=O)Nc3cccc4ccccc34)nc(=O)n2c1`: the activity score was -16.5%.

For `CCOc1ccccc1OCCCNCc1ccccc1`, the activity score was 14.2%. On to `Cc1ccc(NC(=O)CN2CCc3ccccc3C2)cc1C`, for which the activity score is -2.27%. In the case of `O=C(NCc1ccco1)c1ccc(NS(=O)(=O)c2cccc([N+](=O)[O-])c2)cc1` it was -6.5%; in that of `O=C1CSc2ccc(S(=O)(=O)NCc3ccccc3)cc2N1`, 3.02%.

For `CC(OC(=O)CNC(=O)c1ccco1)C(=O)Nc1ccc(Cl)cn1` (centres undefined), the activity score was -11.7%. Regarding `CCN(CC)c1ccc(C(=O)Nn2c(C)nc3ccccc3c2=O)cc1`, the activity score was -0.748%. The result for `COC(=O)c1ccccc1NC(=O)CN(Cc1ccc(Cl)cc1)S(C)(=O)=O` reads -7.02%; that for `CC(=O)N1C(=O)/C(=C2\SC(=S)N(NC(=O)c3ccc(O)cc3)C2=O)c2ccccc21`, -6.71%; that for `Cn1c(N)c(C(=O)COC(=O)/C=C/c2ccc(OC(F)F)cc2)c(=O)n(C)c1=O`, 0.664%. In the case of `CCN1C(=O)N[C@@H](CCc2ccccc2)C(C(=O)OC)=C1C` it was -17.2%. The result for `CN(C(=O)C1CCN(c2ncnc3c2nc2n3CCCCC2)CC1)C1CCCCC1` reads 5.63%.

In the case of `O=C(NCCCn1ccnc1)/C(=C\c1ccccc1F)NC(=O)c1ccccc1`, the activity score was 11.1%. The result for `FC(F)(F)c1cc(C(F)(F)F)c2ccc(N3CCN(c4ccccc4)CC3)nc2n1` reads -28.1%; that for `CC(C)CCNC(=O)c1cccnc1Sc1ccccc1`, -10.2%; that for `COCCNC(=S)N1CCN(C)CC1`, -14.8%. As to `CC(=O)Nc1ccc(NC(=O)[C@@H](NC(=O)c2cccc(C)c2)C(C)C)cc1`, the activity score is -9.42%. In the case of `Cc1[nH]n(C(N)=S)c(=O)c1N=Nc1ccc(Cl)cc1Cl` it was -14.2%; in that of `CCOc1ccc(C2c3[nH]c4ccccc4c3CCN2Cc2cccn2-c2ncccn2)cc1` (centres undefined), 0.986%; in that of `CSc1ncc(C(=O)Nc2ccc(C)cc2C)c(C)n1`, 2.7%. The result for `CC(C)Cc1nn2c(=O)cc(O)nc2s1` reads 4.85%; that for `Cc1ccc(NC(=O)C(C)c2cccc(C(=O)c3ccccc3)c2)cc1` (centres undefined), -5.58%; that for `COc1cccc(COC(=O)C2CCN(S(=O)(=O)c3ccc(Cl)cc3)CC2)c1OC`, 10.3%. In the case of `Cc1ccc(C(=O)N/C(=C\c2cn(C)c3ccccc23)C(=O)N2CCN(C)CC2)cc1` it was -4.13%; in that of `COc1cc(NS(=O)(=O)c2ccc(NC(=O)c3ccc([N+](=O)[O-])cc3)cc2)ncn1`, -0.0482%.

For the compound `CN(C)C(=O)c1ccc(NC(=O)c2ccccc2-c2ccccc2)cc1`, the activity score is -1.15%. `CCCCn1c(N)c(N(CCOC)C(=O)c2cccc(OCc3ccccc3)c2)c(=O)[nH]c1=O`: the activity score is -6.78%. The result for `O=C(C1CCN(c2nnc(-n3cccc3)s2)CC1)N1CCc2ccccc2C1` reads 9.11%. The result for `Cc1ccc(C(=O)NC2CCCC(C)C2C)cc1S(=O)(=O)N1CCCCC1` (centres undefined) reads 0.169%.
